{"source": "PubChem BioAssay AID1508615", "about": "(Milbrandt Lab, Department of Genetics, Washington …, 2020)", "note": "The campaign covered roughly 1,600 compounds. About 20 (1%) were called active. Only a selection was taken, and actives are over-represented in it overall. Values without a mark were called inactive.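 Rule for the calls: active = ratio of uncleaved NAD to its breakdown product ADP-ribose above 4, meaning the enzyme was inhibited; inactive = the rest.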"}
{"target": "NAD(+) hydrolase SARM1 (Homo sapiens) (UniProt Q6SZW1)", "sequence (Q6SZW1 whole entry, looked up)": "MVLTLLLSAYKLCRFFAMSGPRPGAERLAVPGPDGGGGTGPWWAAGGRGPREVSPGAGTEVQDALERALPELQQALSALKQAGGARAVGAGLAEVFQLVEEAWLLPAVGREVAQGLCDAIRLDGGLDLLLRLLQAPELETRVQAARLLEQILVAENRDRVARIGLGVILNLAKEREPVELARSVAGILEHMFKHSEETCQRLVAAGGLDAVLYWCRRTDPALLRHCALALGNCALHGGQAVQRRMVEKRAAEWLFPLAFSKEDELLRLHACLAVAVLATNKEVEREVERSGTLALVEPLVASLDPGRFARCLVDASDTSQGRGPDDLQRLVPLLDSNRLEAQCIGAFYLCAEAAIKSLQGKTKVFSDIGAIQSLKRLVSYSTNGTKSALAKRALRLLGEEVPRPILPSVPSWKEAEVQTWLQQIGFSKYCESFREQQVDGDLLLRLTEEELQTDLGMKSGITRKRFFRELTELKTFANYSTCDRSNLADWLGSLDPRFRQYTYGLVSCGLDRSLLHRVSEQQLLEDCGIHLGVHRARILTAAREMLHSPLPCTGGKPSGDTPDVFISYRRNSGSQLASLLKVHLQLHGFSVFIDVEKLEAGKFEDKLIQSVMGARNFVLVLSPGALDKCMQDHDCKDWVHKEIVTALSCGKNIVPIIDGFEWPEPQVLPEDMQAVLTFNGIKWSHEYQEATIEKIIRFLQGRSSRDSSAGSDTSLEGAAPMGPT", "test": "inhibition of SAM-TIR NAD hydrolysis to ADPR – cell lysate, HPLC readout, primary screen (AID 1508615);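 note: substrate NAD at 5 µM with 60 min at 37 °C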", "conditions": "HEK293T SAM-TIR lysate, NAD/ADPR ratio by HPLC; at 5 µM; active compounds read high"}
{"smiles": "O=C1NC(=O)C(=Cc2ccc3ccccc3c2)C(=O)N1", "NAD/ADPR ratio": 3}
{"smiles": "COc1cc(C=C2C(=O)NC(=O)NC2=O)ccc1O", "NAD/ADPR ratio": 3}
{"smiles": "CC1=CC(O)C(O)C2(C)C1CC1OC(=O)C(O)C3C(C)C(O)C4(O)OCC13C42", "note": "(stereo not given)", "NAD/ADPR ratio": 3}
{"smiles": "O=C1CCC2(O)[C@@H]3Cc4ccc(O)c5c4[C@]2(CCN3Cc2ccoc2)C1O5", "note": "(stereo not given in full)", "NAD/ADPR ratio": 3}
{"smiles": "NC(=O)c1ccc(C(=O)Nc2ccc([As](=O)(O)O)cc2)cc1", "NAD/ADPR ratio": 3}
{"smiles": "CCN(CC)c1ccc(C=C2C(=O)NC(=S)NC2=O)cc1", "NAD/ADPR ratio": "5.3 (active)"}
{"smiles": "COC12C(COC(N)=O)C3=C(C(=O)C(C)=C(N)C3=O)N1CC1C2N1C", "note": "(stereo not given)", "NAD/ADPR ratio": 3}
{"smiles": "CC1=C(O)C(=O)C=C2C1=CC=C1[C@@]2(C)CC[C@@]2(C)[C@@H]3C[C@](C)(C(=O)O)CC[C@]3(C)CC[C@]12C", "NAD/ADPR ratio": "12.8 (active)"}
{"smiles": "N#CC12CNCC1CN=N2", "note": "(stereo not given)", "NAD/ADPR ratio": 3}
{"smiles": "COC(=O)c1nc(-c2ccc3c(n2)C(=O)C(N)=C(OC)C3=O)c(N)c(-c2ccc(OC)c(OC)c2O)c1C", "NAD/ADPR ratio": 3}
